Laboratory results: PubChem BioAssay AID1159580 (chemical genetic matrix, 2015)
Where “and” joins values, the source holds several entries; their conditions need not be identical. Equal entries are not always repeated. The whole screen tested about 5,500 compounds, of which about 2,000 (36%) were called active. Inconclusive results (about 18%) are left out. No stated cut-off is given here; in the data, active means normalized growth mostly below about 0.91 (no sharp cut-off); inconclusive means no clear call, values can overlap the other calls; inactive means mostly above about 0.92. The list shows a part of the results.

Assay: chemical genetic growth profiling, strain panel (AID 1159580);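 further: tested at 20 µM; growth read once vehicle control cultures reached saturation at 30 °C; 1 = growth at the plate median or of vehicle wells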
Conditions: S. cerevisiae deletion strains, growth OD

Measured: normalized growth

O=NN(CCCl)C(=O)NCCCl
0.928 (inactive) and 0.341 (active): locus YJL095W, strain BCK1, stronger effect = lower value
inactive: locus YAL021C, strain ccr4, stronger effect = lower value 0.923 | locus YAL026C, strain drs2, stronger effect = lower value 0.955 | locus YAL030W, strain snc1, stronger effect = lower value 0.958 | locus YAL040C, strain CLN3, stronger effect = lower value 0.974 | locus YBL061C, strain skt5, stronger effect = lower value 0.942 | locus YBR009C, strain hhf1, stronger effect = lower value 0.912 | locus YBR021W, strain FUR4, stronger effect = lower value 0.954 | locus YBR023C, strain chs3, stronger effect = lower value 0.942 | locus YBR171W, strain sec66, stronger effect = lower value 0.92 | locus YBR229C, strain ROT2, stronger effect = lower value 0.986 | locus YCL029C, strain bik1, stronger effect = lower value 0.995 | locus YCL069W, strain vba3, stronger effect = lower value 0.962 | locus YCR088W, strain abp1, stronger effect = lower value 0.958 | locus YDL005C, strain med2, stronger effect = lower value 0.958 | locus YDL035C, strain GPR1, stronger effect = lower value 0.909 | locus YDL040C, strain nat1, stronger effect = lower value 0.959 | locus YDL074C, strain BRE1, stronger effect = lower value 0.93 | locus YDL101C, strain DUN1, stronger effect = lower value 0.964 | locus YDL134C, strain PPH21, stronger effect = lower value 0.979 | locus YDL185W, strain tfp1, stronger effect = lower value 0.98 | locus YDL192W, strain arf1, stronger effect = lower value 0.976 | locus YDR001C, strain nth1, stronger effect = lower value 0.96 | locus YDR069C, strain doa4, stronger effect = lower value 0.95 | locus YDR101C, strain arx1, stronger effect = lower value 0.994 | locus YDR137W, strain rgp1, stronger effect = lower value 0.943 | locus YDR150W, strain NUM1, stronger effect = lower value 1.01 and 0.989 | locus YDR162C, strain NBP2, stronger effect = lower value 0.988 | locus YDR195W, strain ref2 0.997 | locus YDR297W, strain sur2, stronger effect = lower value 0.965 | locus YDR318W, strain mcm21, stronger effect = lower value 0.966 | locus YDR335W, strain msn5, stronger effect = lower value 0.96 | locus YDR388W, stronger effect = lower value 0.983 | locus YEL037C, strain rad23, stronger effect = lower value 0.94 | locus YEL061C, strain CIN8 (second series), stronger effect = lower value 0.952 | locus YEL061C, strain CIN8, stronger effect = lower value 1.04 | locus YER002W, strain NOP16, stronger effect = lower value 1.02 | locus YER110C, stronger effect = lower value 0.986 | locus YER111C, strain swi4, stronger effect = lower value 0.958 | locus YER155C, strain BEM2, stronger effect = lower value 1 | locus YER167W, strain BCK2, stronger effect = lower value 1.02 | locus YGL086W, strain mad1, stronger effect = lower value 0.956 | locus YGL167C, strain pmr1, stronger effect = lower value 0.959 | locus YGL173C, strain kem1, stronger effect = lower value 0.922 | locus YGL227W, strain vid30, stronger effect = lower value 0.925 | locus YGL248W, strain PDE1, stronger effect = lower value 0.943 | locus YGL253W, strain hxk2, stronger effect = lower value 0.985 | locus YGR078C, strain PAC10, stronger effect = lower value 0.991 | locus YGR229C, strain SMI1, stronger effect = lower value 0.823 | locus YGR252W, strain gcn5, stronger effect = lower value 0.777 | locus YHR027C, strain rpn1, stronger effect = lower value 0.948 | locus YHR079C, strain IRE1 (second series), stronger effect = lower value 0.988 | locus YHR094C, strain hxt1, stronger effect = lower value 0.994 | locus YHR129C, strain ARP1, stronger effect = lower value 0.991 | locus YHR200W, strain rpn10, stronger effect = lower value 0.958 | locus YIL066C, strain RNR3, stronger effect = lower value 0.994 | locus YIL073C, strain SPO22, stronger effect = lower value 0.928 | locus YIR030C, strain dcg1, stronger effect = lower value 0.991 | locus YJL092W, strain hpr5, stronger effect = lower value 0.922 | locus YJL095W, strain BCK1 (second series), stronger effect = lower value 0.963 | locus YJL115W, strain asf1, stronger effect = lower value 0.923 | locus YJL134W, strain LCB3, stronger effect = lower value 0.997 | locus YJL154C, strain vps35, stronger effect = lower value 0.975 | locus YJL166W, strain qcr8, stronger effect = lower value 0.923 | locus YJL168C, strain set2, stronger effect = lower value 1 | locus YJL187C, strain SWE1 (second series), stronger effect = lower value 1 | locus YJL187C, strain SWE1, stronger effect = lower value 0.944
1.03 (inactive) and 0.315 (active): locus YHR030C, strain SLT2, stronger effect = lower value
active: locus YBR231C, strain swc5, stronger effect = lower value 0.604 | locus YBR279W, strain paf1, stronger effect = lower value 0.929 | locus YCL011C, strain gbp2, stronger effect = lower value 0.902 | locus YCL016C, strain dcc1, stronger effect = lower value 0.847 | locus YCL061C, strain MRC1, stronger effect = lower value 0.916 | locus YDR159W, strain sac3, stronger effect = lower value 0.855 | locus YDR334W, strain swr1, stronger effect = lower value 0.876 | locus YDR392W, strain spt3, stronger effect = lower value 0.562 | locus YDR502C, strain sam2, stronger effect = lower value 0.881 | locus YEL003W, strain gim4, stronger effect = lower value 0.803 | locus YER015W, strain faa2, stronger effect = lower value 0.899 | locus YER016W, strain bim1, stronger effect = lower value 0.875 | locus YER155C, strain BEM2 (second series), stronger effect = lower value 0.583 | locus YFR010W, strain ubp6, stronger effect = lower value 0.836 | locus YGL078C, strain dbp3, stronger effect = lower value 0.912 | locus YGL240W, strain doc1, stronger effect = lower value 0.682 | locus YGR135W, strain pre9, stronger effect = lower value 0.846 | locus YHR013C, strain ard1, stronger effect = lower value 0.64 | locus YHR079C, strain IRE1, stronger effect = lower value 0.298 | locus YHR142W, strain chs7, stronger effect = lower value 0.87 | locus YIL125W, strain kgd1, stronger effect = lower value 0.926 | locus YJL129C, strain trk1, stronger effect = lower value 0.759 | locus YJL164C, strain tpk1, stronger effect = lower value 0.878 | locus YJR043C, strain POL32, stronger effect = lower value 0.74
